Only some compounds are listed: those with a hit (about 12% of all), similar ones and a draw of the others.
USP17 inh – inhibitors of human USP17 deubiquitinase; Ubiquitin carboxyl-terminal hydrolase 17-like protein 5 (Homo sapiens), A8MUK1; purified USP17, Ub-rhodamine cleavage fluorescence, 3 h; inhibition, % at 50 µM; 47,000 tested, 6.5% active; AID 1645855, 2021
USP8 block – inhibitors of human USP8 deubiquitinase | Ubiquitin carboxyl-terminal hydrolase 8 (Homo sapiens), P40818 | inhibition, % at 20 µM | 47,000 tested, 4.2% active | AID 1645853, 2021 | purified USP8, Ub-rhodamine cleavage fluorescence, 30 min
USP30 inh – inhibitors of human USP30 deubiquitinase. Ubiquitin carboxyl-terminal hydrolase 30 (Homo sapiens), Q70CQ3. purified USP30, Ub-rhodamine cleavage fluorescence. inhibition, % at 25 µM. 47,000 tested, 5.3% active
Target sequence (Q70CQ3 whole entry, looked up): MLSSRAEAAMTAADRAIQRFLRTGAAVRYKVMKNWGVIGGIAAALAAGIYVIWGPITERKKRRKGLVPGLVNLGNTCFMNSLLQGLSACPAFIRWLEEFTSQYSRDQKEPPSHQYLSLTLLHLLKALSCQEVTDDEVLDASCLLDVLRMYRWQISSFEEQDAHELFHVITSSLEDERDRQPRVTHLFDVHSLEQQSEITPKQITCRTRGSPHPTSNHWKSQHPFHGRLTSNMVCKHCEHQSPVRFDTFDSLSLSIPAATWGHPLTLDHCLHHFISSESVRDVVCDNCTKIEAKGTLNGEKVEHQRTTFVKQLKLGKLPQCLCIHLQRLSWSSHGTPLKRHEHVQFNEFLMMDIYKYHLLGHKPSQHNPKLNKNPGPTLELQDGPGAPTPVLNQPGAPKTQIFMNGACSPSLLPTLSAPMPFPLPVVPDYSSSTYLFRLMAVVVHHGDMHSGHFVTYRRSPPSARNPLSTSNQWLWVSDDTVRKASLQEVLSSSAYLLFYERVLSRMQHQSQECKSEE
The depositor's hits bear a star; x = not tested or not shown. Rule as the data show it: active = inhibition above about 30%; inactive = the rest.

SMILES | USP17 inh | USP8 block | USP30 inh
Cc1ccc2c(c1)N(Cc1ccc(Cl)cc1)C(=O)CCS2 | 24 | 11 | 30*
Cc1ccc(NC(=O)CC(NCCc2ccccc2)C(=O)O)cc1 (stereo unspecified) | -7 | 0 | 4
COc1cccc(Cn2cc(S(=O)(=O)N3CCCC3)ccc2=O)c1 | -13 | -6 | -11
Cn1cc(CC(=O)NCc2ccc3c(c2)OCO3)c2cccnc21 | -11 | -31 | -7
CCCOc1ccc(C2CN3C(=O)CN(CCN4CCOCC4)C(=O)[C@]3(C)c3[nH]c4ccccc4c32)cc1OC (stereo partly specified) | -11 | 0 | -17
O=C1NC(=O)/C(=C/c2ccc(OC(=O)c3ccc(Cl)cc3Cl)cc2)N1 | 38* | 94* | 62*
COc1ccc(-c2nnc(SCc3ccccc3C#N)o2)c(OC)c1 | 25 | 13 | 50*
Cc1ccc(NC(=O)CC2COc3ccccc3NC2=O)c(C)c1 (stereo unspecified) | -10 | 0 | -27
Cc1c(CC(=O)N2CCN(c3ncccn3)CC2)c(=O)oc2cc(O)ccc12 | 63* | 4 | -9
COC(=O)c1ccccc1NC(=O)c1cc2ccccc2c(=O)s1 | 0 | 0 | -3
CCN1CCc2c(sc(NC(=O)CSc3ccccc3)c2C(N)=O)C1 | -17 | -6 | -35
COc1cc2c(cc1OC)-c1cc(-c3cc(OC)c(OC)c(OC)c3)cn1CC2 | -3 | 36* | -140
O=c1cc(CN2CCN(Cc3ccccc3)CC2)c2cc3c(cc2o1)CCC3 | -20 | -9 | -4
O=C(C1CCCO1)N1CCN(c2ccc(-c3ccc4c(c3)OCO4)nn2)CC1 (stereo unspecified) | 24 | 14 | 22
Cc1ccc2[nH]cc(S(=O)(=O)c3ccc(C)c(F)c3)c(=O)c2c1 | 60* | 17 | -34
Cc1nn(-c2ccc(Cl)cc2)c2nc(-c3ccc(OCc4ccc(Cl)cc4)cc3)cc(C(F)(F)F)c12 | 1 | -8 | 0
O=C(NC1CCCC1)c1ccc2c(c1)N(Cc1cccc(Cl)c1)C(=O)c1ccccc1S2 | -1 | 0 | 15
CN1CC2(CCN(C(=O)c3ccn[nH]3)CC2)COc2ccccc2S1(=O)=O | -16 | 3 | -15
O=C(c1ccoc1)N1CCc2ncnc(-c3cccc(F)c3)c2CC1 | x | -54 | -9
Cc1ccc(Cn2c(=O)c3ccccc3n3c(CCC(=O)NCCN4CCN(c5cccc(Cl)c5)CC4)nnc23)cc1 | 2 | 0 | 8
O=C(Nc1ccc(Cl)cc1)c1nc(-n2cnnc2)ccc1Cl | 36* | -23 | 17
COc1cccc(CNC(=O)CCc2c(C)c3c(C)nn(-c4cccc(F)c4)c3n(C)c2=O)c1 | 6 | -17 | 12
CCOc1ccc2c(c1)c(=O)c(C(=O)c1ccc(C)cc1)cn2CC(=O)Nc1ccc(OC)c(OC)c1 | 36* | 87* | 70*
CCc1nc2c3cnn(-c4ccc(C)c(C)c4)c3ncn2n1 | 4 | -2 | -48
CC(=O)N1Cc2ccccc2OC2(CCCN(Cc3ccccc3)C2)C1 (stereo unspecified) | 2 | -4 | x
SMILES | USP17 inh | USP8 block | USP30 inh
Cc1ccc2sc(NCc3ccncc3)nc2c1C | -15 | -6 | -21
Nc1nccc(-c2ccc3c(c2)CCC3)n1 | -5 | -3 | -16
O=c1[nH]c(C2CCN(S(=O)(=O)c3ccc(S(=O)(=O)NC4CC4)cc3)CC2)nc2c1nnn2Cc1ccc(F)cc1 | x | -1 | 42*
CC1CCCN(S(=O)(=O)c2ccc(-n3cnc(C(=O)N4CCCCC4)c3)nc2)C1 (stereo unspecified) | -5 | 0 | 13
CC[C@H](C)C[C@H]1CC[C@](O)([C@](C)(O)C(=O)N[C@@H]2C(=O)N3NCCC[C@@H]3C(=O)N(O)[C@@H](C)C(=O)NCC(=O)N3NCCC[C@H]3C(=O)N(O)[C@H](C)C(=O)O[C@H]2C(C)C)O[C@@H]1C | 41* | 0 | 61*
COc1ccc(-n2c(N(C)C)nc3cc(C(=O)NC4CC4)sc32)cc1 | 4 | 0 | -5
Cc1ccc(-c2cc(NC(=O)C(C)C)c(=O)n(CC(=O)Nc3ccc(F)cc3F)n2)cc1 | 6 | -5 | 17
O=C(c1cc2ccccc2o1)N1CC=C(c2ccccc2)CC1 | 36* | 21 | 50*
CC(C)(C)c1cc(NC(=O)CCc2ccccc2)no1 | 4 | 11 | 24
O=S(=O)(NCCc1c[nH]c2ncccc12)c1ccccc1 | -9 | -39 | -10
COc1ccc(C)cc1-n1nnnc1SCC(=O)c1cc(C)ccc1C | 4 | -11 | 32*
Cc1cccc(NC(=O)c2ccc(N3CCCC3)nn2)c1 | -9 | -24 | 32*
NS(=O)(=O)c1ccc(C(=O)Nc2cccc(-c3ccc4nncn4n3)c2)cc1 | 9 | 34* | 0
Cc1noc(/C=C/Nc2ccc(OC(F)(F)F)cc2)c1[N+](=O)[O-] | -6 | 41* | -25
CCOc1ccnc2c1c(=O)n(CC(=O)NC1CCCCC1)c(=O)n2C | 16 | 6 | 4

Source: PubChem BioAssay (Buhrlage Lab, Dana-Farber Cancer Institute and Novartis Institutes for BioMedical Research (Cambridge, Mass))
